Among the data in PubChem BioAssay (EPA / NIEHS) are outcome and AC50 values, retold here.

Read-out in test [1]: Monokine induced gamma interferon (MIG), CXCL9 (gene 4283)
Nature of the test: BSK_SAg_MIG: BioMAP Diversity Plus: SAg Assay for Monokine induced gamma interferon (MIG) Biomarker Activity (AID 2283092). The note with it: primary human HUVEC with PBMC; actives raise or lower the signal. Summed up: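 ELISA readout of MIG/CXCL9; primary human umbilical vein endothelial cells co-cultured with peripheral blood mononuclear cells; 24 h post-dose; gain/loss fit vs DMSO baseline.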

The nature of test [2]: BSK_SAg_PBMCCytotoxicity: PBMC Cytotoxicity Assessment in the BioMAP Diversity Plus: SAg Assay (AID 2283093).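 Also: fitted both ways against DMSO so a hit may be loss or gain of signal.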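 As to AC50: PBMC superantigen activated with SEB plus TSST-1 one hour after compound addition.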 The conditions noted are these: primary human HUVEC with PBMC. Summed up:
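PBMC viability by Alamar Blue reduction, fluorescence read at 546/580 nm after 6 h dye exposure. Cells were dosed 1 h before SEB plus TSST-1 activation (20 ng/mL final each), then held 90 h; endothelial/PBMC human co-culture.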

Read-out in test [3]: Interleukin-8 (IL8), CXCL8 (gene 3576)
Nature of the test: BSK_SAg_IL8: BioMAP Diversity Plus: SAg Assay for Interleukin-8 (IL8) Biomarker Activity (AID 2283094). The note with it: primary human HUVEC with PBMC; actives raise or lower the signal. Summed up:
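Chemicals were dosed onto a human endothelial–PBMC co-culture, and IL-8 was quantified by ELISA after 24 h. Both increases and decreases were fitted relative to DMSO.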

A short description of test [4]: BSK_SAg_Proliferation: Cell Proliferation Assessment in the BioMAP Diversity Plus: SAg Assay (AID 2283095).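 Also: relative cell number as total protein by SRB absorbance in sub-confluent culture.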 The note with it: primary human HUVEC with PBMC. Summed up: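 Absorbance of sulforhodamine B at 560 nm reports total protein in a human vascular endothelial/PBMC co-culture after 96 h chemical exposure. Gain or loss of signal is fitted in both directions against DMSO.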

A short description of test [5]: BSK_SAg_SRB: Viability Assessment in the BioMAP Diversity Plus: SAg Assay (AID 2283096).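 Also: cells read one day after compound addition; hits may be either gain or loss of signal compared with DMSO.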 The conditions noted are these: primary human HUVEC with PBMC. Summed up: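 Compounds were added to a human vascular co-culture of umbilical vein endothelium and PBMC. After 24 h, parallel cultures were fixed with 10% TCA, stained with 0.1% sulforhodamine B and read at 560 nm. Gain or loss of signal was fitted relative to DMSO.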

Test [6] deals with Cytochrome P450 2C19 (Homo sapiens) (UniProt P33261). Nature of the test: NVS_ADME_hCYP2C19: NovaScreen (NVS) CYP450-related Enzyme Activity (ADME) Assay for human CYP2C19 (AID 2283113; active = hit-call score of the fitted dose curve at least 0.9, where 1 is the maximum;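 as to AC50: potency for inhibition seen as loss of fluorescent signal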). Summed up:
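Biochemical CYP2C19 inhibition screen: insect-cell recombinant protein plus fluorescent substrate, 1 h, fluorescence intensity. Acetonitrile defined baseline activity. Single 10 uM concentration in duplicate, with concentration-response follow-up for actives.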

Test [7] concerns the target human CYP2D6, CYP2D6 (gene 1565) (UniProt P10635). In words: NVS_ADME_hCYP2D6: NovaScreen (NVS) CYP450-related Enzyme Activity (ADME) Assay for human CYP2D6 (AID 2283107; active = hit-call score of the fitted dose curve at least 0.9, where 1 is the maximum). Summed up:
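Biochemical fluorescence assay, insect-cell-derived enzyme. Read at 1 h; inhibition taken from loss of signal against acetonitrile. Screened at 10 uM in duplicate, with concentration series for actives.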

For test [8], the target named is human CYP2B6, CYP2B6 (gene 1555) (UniProt P20813). Nature of the test: NVS_ADME_hCYP2B6: NovaScreen (NVS) CYP450-related Enzyme Activity (ADME) Assay for human CYP2B6 (AID 2283101; active = hit-call score of the fitted dose curve at least 0.9, where 1 is the maximum). Summed up: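 Fluorescence-based enzyme activity of recombinant human CYP2B6, measured 1 h post-dose against acetonitrile vehicle baseline. Screened at a single concentration of 10 uM in duplicate before concentration-response follow-up.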
Chain of human CYP2B6, CYP2B6 (gene 1555) (P20813 whole entry, looked up): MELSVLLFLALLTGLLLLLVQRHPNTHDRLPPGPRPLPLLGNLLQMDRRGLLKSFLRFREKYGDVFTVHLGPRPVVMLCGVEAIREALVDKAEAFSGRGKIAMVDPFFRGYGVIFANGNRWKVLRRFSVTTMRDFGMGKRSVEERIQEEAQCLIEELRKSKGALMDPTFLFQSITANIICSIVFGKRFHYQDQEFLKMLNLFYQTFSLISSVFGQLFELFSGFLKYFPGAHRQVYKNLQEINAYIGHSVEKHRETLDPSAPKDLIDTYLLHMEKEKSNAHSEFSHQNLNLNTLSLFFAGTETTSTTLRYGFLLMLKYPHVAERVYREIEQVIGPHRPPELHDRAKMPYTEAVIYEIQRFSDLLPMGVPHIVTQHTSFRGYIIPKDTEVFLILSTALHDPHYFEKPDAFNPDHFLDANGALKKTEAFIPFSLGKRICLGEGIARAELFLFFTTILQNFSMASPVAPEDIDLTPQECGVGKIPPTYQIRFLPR

Test [9] has as its target Cytochrome P450 2C18 (Homo sapiens) (UniProt P33260). Nature of the test: NVS_ADME_hCYP2C18: NovaScreen (NVS) CYP450-related Enzyme Activity (ADME) Assay for human CYP2C18 (AID 2283103). Summed up: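 Enzyme activity measured by fluorescence 0.5 h after compound addition, using recombinant CYP2C18 and a specific substrate. Actives from duplicate 10 uM screening were retested in concentration series (top 20 uM); acetonitrile served as negative baseline.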

For test [10], the target named is human CYP2C9, CYP2C9 (gene 1559) (UniProt P11712). In words: NVS_ADME_hCYP2C9: NovaScreen (NVS) CYP450-related Enzyme Activity (ADME) Assay for human CYP2C9 (AID 2283108; active = hit-call score of the fitted dose curve at least 0.9, where 1 is the maximum). Summed up: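 Recombinant human CYP2C9 expressed in SF9 cells, fluorogenic substrate, fluorescence read 0.75 h after dosing. Chemicals first run in duplicate at 10 uM, with actives followed in concentration series; loss of signal versus acetonitrile baseline.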
Chain of human CYP2C9, CYP2C9 (gene 1559) (P11712 whole entry, looked up): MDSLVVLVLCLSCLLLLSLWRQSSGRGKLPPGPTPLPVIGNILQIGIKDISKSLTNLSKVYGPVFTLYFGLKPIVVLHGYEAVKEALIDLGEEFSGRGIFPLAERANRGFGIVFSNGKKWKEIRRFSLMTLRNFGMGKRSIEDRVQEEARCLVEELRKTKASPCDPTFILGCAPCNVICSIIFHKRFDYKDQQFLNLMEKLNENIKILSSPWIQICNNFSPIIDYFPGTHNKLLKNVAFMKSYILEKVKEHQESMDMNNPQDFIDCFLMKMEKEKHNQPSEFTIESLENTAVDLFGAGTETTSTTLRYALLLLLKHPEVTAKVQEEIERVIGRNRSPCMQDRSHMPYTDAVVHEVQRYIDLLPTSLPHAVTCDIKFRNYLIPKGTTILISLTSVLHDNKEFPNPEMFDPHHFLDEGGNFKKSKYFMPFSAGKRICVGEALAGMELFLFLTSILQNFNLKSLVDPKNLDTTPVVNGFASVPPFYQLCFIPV

Test [11] concerns the target Cytochrome P450 3A4 (Homo sapiens) (UniProt P08684). Nature of the test: NVS_ADME_hCYP3A4: NovaScreen (NVS) CYP450-related Enzyme Activity (ADME) Assay for human CYP3A4 (AID 2283110; active = hit-call score of the fitted dose curve at least 0.9, where 1 is the maximum). Summed up: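 Recombinant CYP3A4 from insect cells, fluorescence enzyme read-out, 0.33 h after chemical addition. Acetonitrile = negative control/baseline. Primary HTS: 10 uM in duplicate; actives re-tested in concentration series.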

Test [12] addresses human CYP19A1, CYP19A1 (gene 1588) (UniProt P11511). Nature of the test: NVS_ADME_hCYP19A1: NovaScreen (NVS) CYP450-related Enzyme Activity (ADME) Assay for human CYP19A1 (AID 2283098; active = hit-call score of the fitted dose curve at least 0.9, where 1 is the maximum;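 as to AC50: potency for inhibitors seen as loss of fluorescent enzyme signal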). Summed up:
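Fluorescence intensity read-out; activity taken as signal loss relative to acetonitrile vehicle. Extracted enzyme, specific substrate, no cells, 0.5 h exposure. Duplicate single-point screen at 10 uM, then concentration–response follow-up for actives.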

Test [13] concerns the target human CYP1A1, CYP1A1 (gene 1543) (UniProt P04798). In words: NVS_ADME_hCYP1A1: NovaScreen (NVS) CYP450-related Enzyme Activity (ADME) Assay for human CYP1A1 (AID 2283100; active = hit-call score of the fitted dose curve at least 0.9, where 1 is the maximum). Summed up: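 Inhibition of recombinant CYP1A1 turnover was assessed fluorometrically in a biochemical format 1 h after compound exposure. Testing began at 10 uM in duplicate and progressed to concentration series reaching 20 uM, with on-plate positive and negative controls.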

Test [14] has as its target human CYP1A2, CYP1A2 (gene 1544) (UniProt P05177). In words: NVS_ADME_hCYP1A2: NovaScreen (NVS) CYP450-related Enzyme Activity (ADME) Assay for human CYP1A2 (AID 2283102; active = hit-call score of the fitted dose curve at least 0.9, where 1 is the maximum;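 also: potency for inhibition since loss of fluorescence marks reduced CYP1A2 activity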). Summed up: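 Inhibition scored as decrease in fluorescent product versus acetonitrile negative control. Enzyme: insect-cell recombinant human CYP1A2, substrate-specific, cell-free. Reading at 0.5 h; 10 uM duplicate initial screen with positive and negative controls on every plate.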

Test [15] concerns the target human CYP2J2, CYP2J2 (gene 1573) (UniProt P51589). Nature of the test: NVS_ADME_hCYP2J2: NovaScreen (NVS) CYP450-related Enzyme Activity (ADME) Assay for human CYP2J2 (AID 2283106; active = hit-call score of the fitted dose curve at least 0.9, where 1 is the maximum). Summed up: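 Chemicals were first tested at 10 uM in duplicate, and hits meeting criteria such as 30% inhibition were run in singleton concentration series with a 20 uM top concentration. Enzyme activity of recombinant CYP2J2 was measured by fluorescence after 1 h, relative to acetonitrile.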

In test [16] the target is rat CYP1A2, Cyp1a2 (gene 24297) (UniProt P04799). In words: NVS_ADME_rCYP1A2: NovaScreen (NVS) CYP450-related Enzyme Activity (ADME) Assay for rat CYP1A2 (AID 2283115; active = hit-call score of the fitted dose curve at least 0.9, where 1 is the maximum). Summed up:
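Primary testing ran in duplicate at 10 uM, with actives re-tested across concentration series. Fluorescence intensity from substrate turnover by recombinant protein, measured 1 hour post-dosing, with signal loss scored against acetonitrile vehicle.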

As usually defined, the AC50 is the concentration at which the activity in the assay is half-maximal.

SMILES strings stand for the structures. “And” between values parts separate entries of the source, which are not always exact repeats. Identical values can stand only once. Records with an inconclusive call do not appear. The source made the active and inactive calls. The calls were made as follows, unless noted: active = hit-call score of the fitted dose curve at least 0.9, where 1 is the maximum; inactive = score below 0.9.

Chain of human CYP1A1, CYP1A1 (gene 1543) (P04798 whole entry, looked up): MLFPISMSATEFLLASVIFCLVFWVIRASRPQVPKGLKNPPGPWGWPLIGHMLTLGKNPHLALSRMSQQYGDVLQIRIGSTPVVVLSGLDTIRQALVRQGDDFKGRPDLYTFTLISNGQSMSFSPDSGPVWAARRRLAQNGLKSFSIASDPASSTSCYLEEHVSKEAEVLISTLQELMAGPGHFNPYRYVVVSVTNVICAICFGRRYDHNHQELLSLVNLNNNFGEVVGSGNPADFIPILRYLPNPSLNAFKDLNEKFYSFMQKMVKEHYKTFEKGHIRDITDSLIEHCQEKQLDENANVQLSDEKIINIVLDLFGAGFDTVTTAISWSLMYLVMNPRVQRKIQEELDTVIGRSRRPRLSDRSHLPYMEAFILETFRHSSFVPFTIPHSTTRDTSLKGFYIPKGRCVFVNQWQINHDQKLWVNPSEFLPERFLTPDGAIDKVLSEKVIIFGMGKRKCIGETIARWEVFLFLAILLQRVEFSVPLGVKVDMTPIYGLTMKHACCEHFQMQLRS
Chain of human CYP19A1, CYP19A1 (gene 1588) (P11511 whole entry, looked up): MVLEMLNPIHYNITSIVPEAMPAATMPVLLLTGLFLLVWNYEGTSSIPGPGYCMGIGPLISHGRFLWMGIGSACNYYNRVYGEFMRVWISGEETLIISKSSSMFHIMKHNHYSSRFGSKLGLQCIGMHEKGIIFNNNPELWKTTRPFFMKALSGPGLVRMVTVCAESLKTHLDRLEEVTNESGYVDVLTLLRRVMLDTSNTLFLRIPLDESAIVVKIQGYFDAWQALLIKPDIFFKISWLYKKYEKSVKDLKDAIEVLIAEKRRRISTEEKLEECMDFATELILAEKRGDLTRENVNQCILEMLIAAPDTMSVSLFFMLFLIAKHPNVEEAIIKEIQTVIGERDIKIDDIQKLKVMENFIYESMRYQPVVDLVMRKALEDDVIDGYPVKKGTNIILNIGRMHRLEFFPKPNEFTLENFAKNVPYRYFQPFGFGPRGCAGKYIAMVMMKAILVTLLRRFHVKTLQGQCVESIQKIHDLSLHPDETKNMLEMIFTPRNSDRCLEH
Chain of human CYP1A2, CYP1A2 (gene 1544) (P05177 whole entry, looked up): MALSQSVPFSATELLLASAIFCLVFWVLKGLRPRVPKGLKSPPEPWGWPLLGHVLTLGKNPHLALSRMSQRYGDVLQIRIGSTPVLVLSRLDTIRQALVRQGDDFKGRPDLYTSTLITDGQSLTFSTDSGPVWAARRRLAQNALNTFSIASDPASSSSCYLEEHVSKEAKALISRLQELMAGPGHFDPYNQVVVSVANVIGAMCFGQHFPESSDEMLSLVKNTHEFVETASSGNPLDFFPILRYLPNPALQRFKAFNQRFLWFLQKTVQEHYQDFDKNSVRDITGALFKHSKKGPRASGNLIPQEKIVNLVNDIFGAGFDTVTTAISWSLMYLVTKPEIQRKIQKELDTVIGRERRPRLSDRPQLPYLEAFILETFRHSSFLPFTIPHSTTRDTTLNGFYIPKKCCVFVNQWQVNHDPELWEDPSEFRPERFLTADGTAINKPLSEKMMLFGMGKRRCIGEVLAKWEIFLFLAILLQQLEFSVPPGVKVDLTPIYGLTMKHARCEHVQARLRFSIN
Chain of Cytochrome P450 2C18 (Homo sapiens) (P33260 whole entry, looked up): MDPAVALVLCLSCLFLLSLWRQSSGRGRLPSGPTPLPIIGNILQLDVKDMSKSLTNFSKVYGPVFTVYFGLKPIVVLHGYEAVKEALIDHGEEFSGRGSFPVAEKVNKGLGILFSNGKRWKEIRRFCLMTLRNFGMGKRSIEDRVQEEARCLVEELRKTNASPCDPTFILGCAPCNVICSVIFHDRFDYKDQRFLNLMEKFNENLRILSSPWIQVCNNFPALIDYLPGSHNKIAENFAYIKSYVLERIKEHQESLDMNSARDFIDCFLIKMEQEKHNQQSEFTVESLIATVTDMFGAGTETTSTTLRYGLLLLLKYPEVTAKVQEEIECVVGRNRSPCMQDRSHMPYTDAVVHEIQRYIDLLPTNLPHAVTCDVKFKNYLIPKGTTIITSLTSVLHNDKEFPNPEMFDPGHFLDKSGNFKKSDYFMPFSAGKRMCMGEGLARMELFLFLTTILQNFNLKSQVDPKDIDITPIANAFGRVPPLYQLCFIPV
Chain of human CYP2D6, CYP2D6 (gene 1565) (P10635 whole entry, looked up): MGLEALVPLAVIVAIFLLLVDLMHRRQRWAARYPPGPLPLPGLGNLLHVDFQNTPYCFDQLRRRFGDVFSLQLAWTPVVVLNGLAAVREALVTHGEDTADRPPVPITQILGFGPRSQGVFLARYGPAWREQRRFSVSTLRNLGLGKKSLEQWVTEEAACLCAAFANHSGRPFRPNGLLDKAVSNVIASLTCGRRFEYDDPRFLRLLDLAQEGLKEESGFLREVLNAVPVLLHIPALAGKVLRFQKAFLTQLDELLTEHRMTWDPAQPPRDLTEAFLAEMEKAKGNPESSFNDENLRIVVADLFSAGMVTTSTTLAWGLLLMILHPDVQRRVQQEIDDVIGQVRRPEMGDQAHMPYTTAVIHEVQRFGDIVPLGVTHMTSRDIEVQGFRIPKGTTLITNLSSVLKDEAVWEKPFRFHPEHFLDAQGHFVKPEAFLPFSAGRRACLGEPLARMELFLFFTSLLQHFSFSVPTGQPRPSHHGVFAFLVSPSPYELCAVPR
Chain of rat CYP1A2, Cyp1a2 (gene 24297) (P04799 whole entry, looked up): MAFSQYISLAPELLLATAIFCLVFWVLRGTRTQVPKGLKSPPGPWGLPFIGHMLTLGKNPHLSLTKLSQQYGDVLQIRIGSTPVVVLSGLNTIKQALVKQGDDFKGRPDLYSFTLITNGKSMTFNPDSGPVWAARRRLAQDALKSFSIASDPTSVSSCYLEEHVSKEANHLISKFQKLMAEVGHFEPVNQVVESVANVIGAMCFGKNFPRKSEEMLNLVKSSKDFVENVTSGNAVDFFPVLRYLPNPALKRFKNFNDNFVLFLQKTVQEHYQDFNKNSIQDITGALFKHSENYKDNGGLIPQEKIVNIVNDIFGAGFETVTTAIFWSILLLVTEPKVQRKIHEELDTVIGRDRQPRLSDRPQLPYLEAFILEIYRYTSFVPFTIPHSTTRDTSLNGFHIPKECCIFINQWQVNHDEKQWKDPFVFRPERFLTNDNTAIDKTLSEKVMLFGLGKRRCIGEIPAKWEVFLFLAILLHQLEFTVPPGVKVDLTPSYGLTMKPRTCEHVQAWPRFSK
Chain of Cytochrome P450 3A4 (Homo sapiens) (P08684 whole entry, looked up): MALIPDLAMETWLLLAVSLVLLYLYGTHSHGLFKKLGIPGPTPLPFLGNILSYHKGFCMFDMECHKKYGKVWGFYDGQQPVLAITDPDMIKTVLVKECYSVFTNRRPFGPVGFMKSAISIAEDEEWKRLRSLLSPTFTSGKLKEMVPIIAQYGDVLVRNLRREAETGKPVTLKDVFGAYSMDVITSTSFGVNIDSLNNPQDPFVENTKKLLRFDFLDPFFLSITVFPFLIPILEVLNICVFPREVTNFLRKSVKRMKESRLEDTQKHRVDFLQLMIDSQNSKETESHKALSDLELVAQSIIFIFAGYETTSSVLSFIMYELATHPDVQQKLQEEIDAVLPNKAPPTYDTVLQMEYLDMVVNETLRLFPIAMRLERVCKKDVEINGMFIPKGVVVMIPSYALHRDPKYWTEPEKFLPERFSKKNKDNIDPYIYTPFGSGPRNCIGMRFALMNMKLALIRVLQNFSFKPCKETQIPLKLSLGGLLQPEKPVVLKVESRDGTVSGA

In the case of `COC(=O)NC(=S)Nc1ccccc1NC(=S)NC(=O)OC`, the result in [1] and in test [5] was inactive. Also, the AC50 in [2] is 14 µM (active); in test [3] it was 25.1 µM (active); in [4], 19.2 µM (active); in test [6] it was 10 µM (active).
On to `CS(=O)(=O)c1cc(C(F)(F)F)ccc1C(=O)c1cnoc1C1CC1`, for which the outcome in [1], in [2], in test [3], in test [4], in test [5] and in [7] was inactive.
Consider `CCCCOCN(C(=O)CCl)c1c(CC)cccc1CC`, for which the AC50 in test [1] is 33.9 µM (active); in test [2] it was 33.2 µM (active); in [3] it was 31 µM (active); in [4], 22.2 µM (active); in test [8] it was 8.94 µM (active); in test [9], 6.71 µM (active). The figures for the AC50 in test [10], in [11] and in [6] were 5.52 µM (active), 9.74 µM (active) and 1.28 µM (active), respectively.
`CC(C)=CC1C(C(=O)OCc2coc(Cc3ccccc3)c2)C1(C)C` (stereo unspecified): the result in test [1] and in test [5] was inactive. For the same compound, the AC50 in test [2] was 5.08 µM (active); in test [3], 12.7 µM (active); in [4], 15.7 µM (active); in test [12], 0.444 µM (active); in test [10] it was 5.84 µM (active); in test [6] it was 8.7 µM (active).
As to `CCCN(CC)CC1COC2(CCC(C(C)(C)C)CC2)O1` (stereo unspecified), the result in test [1], in test [5] and in [10] was inactive. Besides, the half-maximal activity concentration (AC50) in test [2] was 12.2 µM (active); in test [3], 12.1 µM (active); in test [4] it was 6.99 µM (active).
`CCNP(=S)(OC)O/C(C)=C/C(=O)OC(C)C` (stereo unspecified): the result in [1], in test [2], in test [3], in [4] and in [5] was inactive. The half-maximal activity concentration (AC50) in test [13] is 2.43 µM (active); in test [8] it was 0.723 µM (active); in test [14] it was 5.76 µM (active); in [9] it was 2.63 µM (active); in test [15] it was 1.33 µM (active); in test [7] it was 7.62 µM (active). For the same compound, the values for the AC50 in test [10] and in [6] were 1.79 µM (active) and 0.107 µM (active), respectively.
As for `CCC(C)n1c(=O)[nH]c(C)c(Br)c1=O` (stereo unspecified), the outcome in test [1], in test [2], in test [3], in test [4] and in test [6] was inactive.
Take `CC(C)NC(=O)N1CC(=O)N(c2cc(Cl)cc(Cl)c2)C1=O`: the result in test [1], in test [2], in test [3], in test [4], in test [12] and in test [9] was inactive. In addition, in test [16], the compound was called inactive. The AC50 in test [13] was 5.48 µM (active); in [14] it was 5.75 µM (active); in [10] it was 4.01 µM (active); in test [6] it was 2.06 µM (active).
`COC(=O)c1c(C(F)F)nc(C(F)(F)F)c(C2=NCCS2)c1CC(C)C`: the result in test [1] and in [3] was inactive. For the same compound, the AC50 in [2] was 12.1 µM (active); in test [4], 14.6 µM (active); in [5], 32.5 µM (active); in test [8], 5.93 µM (active); in test [14] it was 0.561 µM (active); in [9] it was 1.88 µM (active). Also, the half-maximal activity concentration (AC50) in [6] is 1.27 µM (active).
As for `Cc1ccc(N=CN(C)C=Nc2ccc(C)cc2C)c(C)c1`, the AC50 is 30.7 µM (active) in test [1], 34.9 µM (active) in test [2], 21.7 µM (active) in test [4] and 5.27 µM (active) in test [6]. Also, the result in test [3] and in test [7] was inactive.
Consider `Cc1c(COC(=O)[C@@H]2[C@H](/C=C(\Cl)C(F)(F)F)C2(C)C)cccc1-c1ccccc1`, for which the result in test [1], in test [2] and in test [12] was inactive. For the same compound, the half-maximal activity concentration (AC50) was 9.35 µM (active) in [3], 14.1 µM (active) in test [4], 9.26 µM (active) in test [5] and 12.9 µM (active) in test [6].
With `CCOC(=O)C(C)OC(=O)c1cc(Oc2ccc(C(F)(F)F)cc2Cl)ccc1[N+](=O)[O-]` (stereo unspecified), the outcome in [1], in test [2], in [3], in test [12] and in test [7] was inactive. The AC50 in test [4] is 30.9 µM (active); in test [6] it was 4.01 µM (active).
For `CC(C)(C)C(=O)C(Oc1ccc(Cl)cc1)n1cncn1` (stereo unspecified), the result in test [1], in test [2], in test [3] and in [4] was inactive. Besides, the half-maximal activity concentration (AC50) is 2.38 µM (active) in test [12]; 1.62 µM (active) in test [13]; 8.28 µM (active) in [9]; 6.98 µM (active) and 4.65 µM (active) in [10]; 5.81 µM (active) in test [11]; 1.32 µM (active) in test [6].
Regarding `N#Cc1c[nH]cc1-c1cccc2c1OC(F)(F)O2`, the result in [1], in [2] and in [16] was inactive. In addition, the half-maximal activity concentration (AC50) in [3] is 27.4 µM (active); in [4], 20 µM (active); in test [5], 13.1 µM (active); in test [14], 0.353 µM (active).
For `CC(C)C1(C)N=C(c2ncccc2C(=O)O)NC1=O` (stereo unspecified), the result in test [1], in test [2], in test [3], in test [4], in test [5] and in test [10] was inactive.
